From PubChem BioAssay (NCATS)
Results filed as inconclusive are left out. Active and inactive are the calls of the source. Calls come from the whole dose curve; as a rule, active = well fitted curve in either direction with a large enough effect (not every such curve was filed as active); inconclusive = small, poorly fitted or top-dose-only effect, or another doubt; inactive = flat fitted curve, though single readings scatter. Residues, ends and D or L forms follow the SMILES beside them. *: point of attachment. Cbz = O=C(OCc1ccccc1)*

What follows are compounds tested against Mitogen-activated protein kinase 10 (Mus musculus) (UniProt Q61831) (assay: JNK3 AlphaScreen Assay (AID 530;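 note: kinase came from lysate of stimulated human HepG2 cells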)). Settings: JNK3 lysate, c-Jun phosphorylation; series mostly up to 57.1 µM.
Source text: NIH Chemical Genomics Center [NCGC]
NIH Molecular Libraries Screening Centers Network [MLSCN]
The c-jun N-terminal kinase (JNK) family are serine/threonine protein kinases that phosphorylate c-jun, a component of the transcription factor […] (AP-1). JNK kinases are members of the mitogen-activated protein kinase family including the extracellular regulated kinases and p38 kinases. Three JNK genes (JNK 1, 2, and 3) have been identified in humans so far. JNK1 and JNK2 have a broad distribution and JNK3 is primarily found in neuronal tissues and cardiac myocytes.
JNK3 has been under consideration as a target for the treatment of neurodegenerative disorders. […] JNK pathway is also involved in pathological process in a mouse model of Parkinson's disease (Xia et al., 2001).
Given these potential tissue distributions and links to neuroprotection, JNK3 inhibitors should provide useful investigational tools to study the role of this kinase in several diseases including, arthritis, stroke, myocardial infarction, ischemic injury and Parkinson's disease.
A homogeneous AlphaScreen is developed to measure the activity of JNK3. AlphaScreen is a two bead-based proximity-dependent chemical energy transfer luminescent assay platform. The phosphorylation of a biotinylated c-jun substrate by JNK3 can be detected with an antibody raised against phosphorylated c-jun. This process brings streptavidin donor beads and Protein-A acceptor beads to within a proximity range of <200 nm, and subsequently lead a chemical luminescent reaction upon exciting donor beads with 680 nm laser excitation light. Inhibition of JNK3 activity by small molecules and subsequent decrease in the antibody binding to biotinylated c-jun could attenuate or abolish this chemical luminescent reaction.
Yang DD, Kuan CY, Whitmarsh AJ, Rincon M, Zheng TS, Davis RJ, Rakic P and Flavell RA (1997) Absence of excitotoxicity-induced apoptosis in the hippocampus of mice lacking the Jnk3 gene. Nature 389:865-870. [PMID: 9349820]
Herdegen T, Claret FX, Kallunki T, Martin-Villalba A, Winter C, Hunter T, and Karin M (1998) Lasting N-terminal phosphorylation of c-Jun and activation of c-Jun N-terminal kinases after neuronal injury. J.Neurosci. 18:5124-5135. [PMID: 9651196]
Xia XG, Harding T, Weller M, Bieneman A, Uney JB and Schulz JB (2001) Gene transfer of the JNK interacting protein-1 protects dopaminergic neurons in the MPTP model of Parkinson's disease. Proc.Natl.Acad.Sci.U.S.A. 98:10433-10438.
NCGC Assay Protocol Summary:
GST-cJun (1-79) (Stratagene, La Jolla CA, #205145) was biotnylated by PerkinElmer (PerkinElmer-BioSignalInc. Montreal, Canada) and was detectable by the streptavidin Donor beads. Anti-(phospho)cJun (Ser73) antibody was from UpState (Charlottesvilles, VA, #06-659). JNK3-containing lysates were generated from HepG2 cells and pre-activated by interleukin1-beta and tumor necrosis factor alpha. All reagents were stored at -20 C before using. Phosphorylated biotinylated-GST-cJun was recognized by Anti-(phospho)cJun (Ser73) antibody and this process brings acceptor and donor beads together. Therefore JNK3 phosphorylation of cJun can be measured by Alpha reading by EnVision (PerkinElmer, Boston, MA).
The composition of kinase buffer was (in mM) 20 tris- HCl (pH 7.6) 10 MgCl2, 1 DTT, and 0.1 Na3VO4 and 0.01% Tween-20. Beads were diluted in detection buffer containing (in mM) 20 tris-HCl (pH 7.7), 20 NaCl and 80 EDTA and 0.3% BSA. The assay was performed at room temperature. All compounds were screened as titrations from 0.6 nM to 46 uM final concentration. The assay was performed in 1536-well format (white solid bottom and untreated) as follows:
Sequence,Parameter,Value,Description
1,Reagent,3 uL,Biotin-GST-cJun, Anti-(phospho)cJun and pre-activated JNK3-containing lysates
2,Compound,23 nL,Final concentration was 0.6nM to 46uM
3,Time,15 minutes,Room Temperature
4,Reagent,1 uL,ATP final concentration 10uM
6,Reagent,0.5 uL,2ng/well bead mixture
[…]

Compound | outcome
Cn1ccnc1 | inactive
CCCc1c(OCCCOc2ccc(OCC(=O)O)cc2)ccc(C(C)=O)c1O | inactive
CC1CCN(CC[C@H]2CCCN2S(=O)(=O)c2cccc(O)c2)CC1 | inactive
CNC(=O)c1cc2c(cn1)[nH]c1ccccc12 | inactive
C=C1C(=O)O[C@@H]2[C@H]3O[C@]3(C)CCC=C(C)CC[C@@H]12 | inactive
COc1cc(CNC(=O)CCCCCCC(C)C)ccc1O | inactive
O=c1onc2n1-c1cc(Br)ccc1OC2 | inactive
CC[C@H](NC(=O)c1c(C)c(-c2ccccc2)nc2ccccc12)c1ccccc1 | inactive
COc1ccc(CCN(C)CCc2ccc(OC)c(OC)c2)cc1OC | inactive
Oc1cc(O)c2c(c1)O[C@H](c1ccc(O)c(O)c1)[C@@H](O)C2 | inactive
CCCCCCN(CCCCCC)C(=O)Cc1c(-c2ccc(F)cc2)[nH]c2ccccc12 | inactive
COc1cc(CC(=O)O)ccc1O | inactive
NC1(C(=O)O)CC1 | inactive
O=c1oc(Cl)c(Cl)c2ccccc12 | inactive
CCc1ccc2c(-c3cccc(Cl)c3)nc(=O)n(CC)c2n1 | inactive
C#CCn1c(=O)c2c(ncn2C)n(C)c1=O | inactive
COc1ccccc1N1CCN(CCCCNC(=O)c2ccc3ccccc3c2)CC1 | inactive
CN1CCN(c2nc3cc(C(F)(F)F)ccc3n3cccc23)CC1 | inactive
NC1(C(=O)O)CCCCC1 | inactive
O=C(N[C@@H](Cc1ccccc1)C(=O)CCl)OCc1ccccc1 | inactive

Compound | outcome
COc1ccc(NC(=O)c2ccc(-c3ccc(-c4noc(C)n4)cc3C)cc2)cc1N1CCN(C)CC1 | inactive
CC(C)NC[C@H](O)COc1ccc(CC(N)=O)cc1 | inactive
N#CC(C#N)=C(N)/C(C#N)=C/c1ccc(O)cc1 | inactive
OC1(c2ccc(Cl)cc2)CCN(Cc2c[nH]c3ccccc23)CC1 | inactive
CC(C)[C@H](NC(=O)OCc1ccccc1)C(=O)N[C@H](C=O)Cc1ccccc1 (Cbz-Val-Phe-aldehyde) | inactive
Cc1nc(N=Nc2ccc(S(=O)(=O)O)cc2S(=O)(=O)O)c(COP(=O)(O)O)c(C=O)c1O | inactive
O=C(OCCN1CCOCC1)C1(c2ccccc2)CCCCC1 | inactive
CCCn1c(=O)c2[nH]c(C3CCCC3)nc2n(CCC)c1=O | inactive
O=C(O)C1=CCNCC1 | inactive
COC(=O)[C@H](NC(=O)c1cc(-c2ccccc2)nc2ccccc12)c1ccccc1 | inactive
COc1ccc2c(c1)c(CC(=O)O)c(C)n2C(=O)c1ccccc1 | inactive
COCc1nc2c([nH]1)c(=O)n(C)c(=O)n2CC(C)C | inactive
O=C(O)C1=CCCNC1 | inactive
Nc1ncnc2c1c(-c1ccc(Oc3ccccc3)cc1)cn2C1CCCC1 | inactive
NCCCNCCCCNCCCN | inactive
Cc1nc(N=Nc2cc(S(=O)(=O)O)c3cc([N+](=O)[O-])cc(S(=O)(=O)O)c3c2)c(COP(=O)(O)O)c(C=O)c1O | inactive
O=c1[nH]ccc2c(O)cccc12 | inactive
S=C(S)N1CCCC1 | inactive
N[C@@H](CS(=O)O)C(=O)O | inactive
CCCCCC[C@@H]([C@@H](C)O)n1cnc2c(N)ncnc21 | inactive
